Source: the supplement of paper PMC8728848
The full list was thinned out, with the strongest signals kept by preference.

Legend:
Test in all cases: glycan array binding signal (z-score within array); higher = stronger binding
Conditions in all cases: glycan notation: IUPAC condensed, linker removed
[1] = target: Fuc(a1-2)Gal(b1-3)GlcNAc(b1-2)Man(a1-3)[Fuc(a1-2)Gal(b1-3)GlcNAc(b1-2)Man(a1-6)]Man(b1-4)GlcNAc(b1-4)GlcNAc
Method in brief: (§1)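 Negative Z-scores can be read as non-binding. The Z-score is calculated within each array and then averaged across arrays of one protein sequence at different concentrations or buffers and across linkers. Arrays, 3228 in all, were curated from the Consortium for Functional Glycomics database and kept only where the protein sequence was available.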

[2] = target: Fuc(a1-2)Gal(b1-3)[Fuc(a1-4)]GlcNAc(b1-2)Man(a1-3)[Fuc(a1-2)Gal(b1-3)[Fuc(a1-4)]GlcNAc(b1-2)Man(a1-6)]Man(b1-4)GlcNAc(b1-4)[Fuc(a1-6)]GlcNAc(b1-4)[Fuc(a1-6)]GlcNAc
Method in brief: as §1

[3] = target: Fuc(a1-2)Gal(b1-4)GlcNAc(b1-3)Gal(b1-4)GlcNAc(b1-2)Man(a1-3)[Fuc(a1-2)Gal(b1-4)GlcNAc(b1-3)Gal(b1-4)GlcNAc(b1-2)Man(a1-6)]Man(b1-4)GlcNAc(b1-4)GlcNAc
Method in brief: as §1

[4] = target: Fuc(a1-2)[Gal(a1-3)]Gal(b1-4)GlcNAc(b1-2)Man(a1-3)[Fuc(a1-2)[Gal(a1-3)]Gal(b1-4)GlcNAc(b1-2)Man(a1-6)]Man(b1-4)GlcNAc(b1-4)GlcNAc
Method in brief: as §1

[5] = target: Fuc(a1-2)[GalNAc(a1-3)]Gal(b1-4)GlcNAc(b1-3)Gal(b1-4)GlcNAc(b1-3)Gal(b1-4)GlcNAc
Method in brief: as §1

[6] = target: Fuc(a1-2)[GalNAc(a1-3)]Gal(b1-4)[Fuc(a1-3)]GlcNAc
Method in brief: as §1

[7] = target: Fuc(a1-3)[Gal(b1-4)]GlcNAc(b1-2)Man
Method in brief: as §1

[8] = target: Fuc(a1-3)[Gal(b1-4)]GlcNAc(b1-2)Man(a1-3)[Fuc(a1-3)[Gal(b1-4)]GlcNAc(b1-2)Man(a1-6)]Man(b1-4)GlcNAc(b1-4)GlcNAc
Method in brief: as §1

[9] = target: Gal(a1-3)[Gal(a1-4)]Gal(b1-4)GlcNAc
Method in brief: as §1

[10] = target: Gal(b1-3)GalNAc(b1-4)Gal(b1-4)Glc
Method in brief: as §1

[11] = target: Gal(b1-3)[Fuc(a1-4)]GlcNAc(b1-3)Gal(b1-4)[Fuc(a1-3)]GlcNAc
Method in brief: as §1

[12] = target: Gal(b1-3)[Neu5Ac(b2-6)]GalNAc
Method in brief: as §1

Gal(b1-4)GlcNAc = target: Gal(b1-4)GlcNAc
Method in brief: as §1

[13] = target: Gal(b1-4)GlcNAc(a1-6)Gal(b1-4)GlcNAc
Method in brief: as §1

[14] = target: Gal(b1-4)GlcNAc(b1-2)Man(a1-3)[Man(a1-6)]Man(b1-4)GlcNAc(b1-4)GlcNAc
Method in brief: as §1

[15] = target: Gal(b1-4)GlcNAc(b1-2)[Gal(b1-4)GlcNAc(b1-6)]Man(a1-6)[Gal(b1-4)GlcNAc(b1-2)Man(a1-3)]Man(b1-4)GlcNAc(b1-4)[Fuc(a1-6)]GlcNAc
Method in brief: as §1

[16] = target: Gal(b1-4)GlcNAc(b1-3)Gal(b1-4)GlcNAc(b1-2)[Gal(b1-4)GlcNAc(b1-3)Gal(b1-4)GlcNAc(b1-6)]Man(a1-6)[Gal(b1-4)GlcNAc(b1-3)Gal(b1-4)GlcNAc(b1-2)Man(a1-3)]Man(b1-4)GlcNAc(b1-4)GlcNAc
Method in brief: as §1

[17] = target: Gal(b1-4)GlcNAc(b1-3)Gal(b1-4)GlcNAc(b1-2)[Gal(b1-4)GlcNAc(b1-3)Gal(b1-4)GlcNAc(b1-6)]Man(a1-6)[Gal(b1-4)GlcNAc(b1-3)Gal(b1-4)GlcNAc(b1-2)Man(a1-3)]Man(b1-4)GlcNAc(b1-4)[Fuc(a1-6)]GlcNAc
Method in brief: as §1

[18] = target: Gal(b1-4)GlcNAc(b1-3)Gal(b1-4)GlcNAc(b1-3)Gal(b1-4)GlcNAc(b1-2)Man(a1-3)[Gal(b1-4)GlcNAc(b1-3)Gal(b1-4)GlcNAc(b1-3)Gal(b1-4)GlcNAc(b1-2)Man(a1-6)]Man(b1-4)GlcNAc(b1-4)[Fuc(a1-6)]GlcNAc
Method in brief: as §1

[19] = target: Gal(b1-4)GlcNAc(b1-3)Gal(b1-4)GlcNAc(b1-6)[Gal(b1-3)]GalNAc
Method in brief: as §1

Gal(b1-6)Gal = target: Gal(b1-6)Gal
Method in brief: as §1

[20] = target: GalNAc(b1-4)GlcNAc(b1-2)Man
Method in brief: as §1

GalNAc3S(b1-4)GlcNAc = target: GalNAc3S(b1-4)GlcNAc
Method in brief: as §1

Glc(b1-6)Glc = target: Glc(b1-6)Glc
Method in brief: as §1

B1: BT4246 (Bacteroides thetaiotaomicron), Q89ZX5 (protein)
chain: MGSSHHHHHHENLYFQGHMASDYLDVVPPEQPNIDDAMSSPTRALGFLYSCYGGVSTDLPSAYLGEINSTTDEYVLPYSWNTDGYWGAYAFNTASSTNQDWLWGTTYQYIGQCYLFLQKLENAGSDIASDAEKEQWRAECQFLVAYYHFATLRRYGPIPITDSYIPMDTPTSEYNGRFHFDYCVDWIANQLDEAAKVLPANRTVTNEWGRATSTIAKAVKARLLLYAASPLWNGSFPYPNWQNENFETPGYGKALVSNTYDKSKWERALAACQEALTLATTSGDRELYDDDEYYSRQSLNLPFVPGVADVEDNKEFLKNVMKMRYAVSTRESEGNKEIIWGLSNQFDFYSRYPLRILKKSDGTWHAGYSGVSPTLYTFEHFYTANGKLPEKDLDFTPSSEWFESAGISSREDIIKLNVGREPRFYAWMAFDGGDYGTKFAAGSPLKLEMRNSEMHGYNPSLFNRDHSVTGFLTQKFVDPVTEFYTAGGSTSGTSAPTILFRLAELYLNVAECHAALGNTQEAIDALNPVRERAGIPKLTLADITNNMTIKDWVHNERFVELWNEGHRFFDVRRWAEGAKYFGANKREGLNAEVQSPTFEEFNKRTTVDAPYVWENRMYLNPVFYNEVYKNPQMVQAPGY
glycan array binding signal (z-score) [1]: 3.2
glycan array binding signal (z-score) [2]: -0.111
glycan array binding signal (z-score) [3]: 0.084
glycan array binding signal (z-score) [4]: 2.43
glycan array binding signal (z-score) [5]: 0.74
glycan array binding signal (z-score) [6]: -2.1
glycan array binding signal (z-score) [7]: 0.571
glycan array binding signal (z-score) [8]: -0.536
glycan array binding signal (z-score) [9]: 0.656
glycan array binding signal (z-score) [10]: 2.02
glycan array binding signal (z-score) [11]: -0.234
glycan array binding signal (z-score) [12]: -0.388
glycan array binding signal (z-score) (Gal(b1-4)GlcNAc): -1.31
glycan array binding signal (z-score) [13]: -0.67
glycan array binding signal (z-score) [14]: 2.35
glycan array binding signal (z-score) [15]: -0.607
glycan array binding signal (z-score) [16]: 2.71
glycan array binding signal (z-score) [17]: 0.32
glycan array binding signal (z-score) [18]: 0.125
glycan array binding signal (z-score) [19]: -0.514
glycan array binding signal (z-score) (Gal(b1-6)Gal): 0.501
glycan array binding signal (z-score) [20]: -0.775
glycan array binding signal (z-score) (GalNAc3S(b1-4)GlcNAc): 1.88
glycan array binding signal (z-score) (Glc(b1-6)Glc): -2.27
